Bioassay records: PubChem, Broad Institute
LGR2 inh – inhibitors of bursicon-induced LGR2 CRE-luciferase signal, primary screen, cell-based, HEK293, CRE-luciferase reporter, bursicon stimulation. Drosophila bursicon receptor LGR2 (rickets). bursicon-stimulated, 4 h. inhibition, % at 9.99 µM. 380,000 compounds, 0.35% hits;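 active = drop in luminescence signal, shown as inhibition above about 50% in the replicate tests, limit read from the data, passing the limit was not always enough; inconclusive = probably only some replicates passing the limit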;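 note: agonist challenge used bursicon conditioned medium at about half maximal strength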
EBV LMP1 NFkB – EBV LMP1-driven NF-kappaB luciferase reporter inhibitors, primary screen, cell-based, luminescence, single point. AID 504558, 2011. inhibition, % at 12.5 µM. LMP1-induced NF-kappaB luciferase reporter cells. 350,000 compounds, 0.69% hits; in the data active = inhibition above about 41%; inconclusive = no clear call, values can overlap the other calls;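 note: 0% = neutral control wells and 100% = reference inhibitor control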
PAX8 inh HTS – inhibitors of PAX8-driven TPO luciferase reporter, primary screen, RMG-I cells, single concentration. AID 652154, 2013. SteadyGlo, 24 h. inhibition, % at 12.6 µM. 360,000 compounds, 1.2% hits;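 active = mean replicate inhibition at least 60% with every replicate also reaching 60%; inconclusive = only one of the two criteria is met; inactive = mean below 60% and not all replicates reaching 60%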;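 note: luciferase light reporting Pax8 driven TPO promoter activity; plate controls were median of neutral control wells for no effect and mitoxantrone controls for full effect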
EWS-Fli inh – EWS/Fli-driven NR0B1 reporter inhibitors, primary screen, A673 cells, NR0B1 luciferase, luminescence, MLPCN library; 350,000 compounds, 0.67% hits; viability-normalised; inhibition, % at 12.6 µM; AID 651661, 2012;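 active = mean inhibition of at least 50% after viability correction, with every replicate also passing that limit; inconclusive = mean reaches 50% but only one of two replicates passes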;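 note: firefly luciferase signal divided by Alamar Blue viability fluorescence both relative to DMSO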
Shn3 inh set2 – reduction of Shn3 3'UTR firefly luciferase signal, primary screen, Schnurri-3 inhibitor project, cell-based, Clone20 osteoblasts, set 2; inhibition, % at 12.5 µM; 360,000 compounds, 0.52% hits; Clone20 osteoblast Shn3 3'UTR firefly luciferase, 24 h;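 active = mean inhibition of at least 75% with every replicate also reaching 75%; inconclusive = mean inhibition at least 75% but some replicate below; inactive = mean inhibition below 75%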;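 note: 0% = median of neutral control wells and 100% = pilot-screen positive control compound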
TRPM1 prom inh – inhibitors of MITF-dependent TRPM1 promoter reporter, primary screen, cell-based, SK-MEL-5, single point, luciferase. SK-MEL-5 TRPM1 promoter luciferase, 24 h. 330,000 compounds, 0.83% hits. inhibition, % at 12.5 µM;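 active = mean inhibition across replicates of 60% or more, whatever share of single replicates reaches that level; inconclusive = some that reach 60%, reason not given; inactive = mean inhibition across replicates below 60%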
Starred values were filed as active, the others as inactive. Hits are enriched below; roughly 2.2% of the tested compounds scored in any of these assays.

`O=C(/C=C/c1ccc(O)c(O)c1)OC(Cc1ccc(O)c(O)c1)C(=O)O` (configuration not stated) gave LGR2 inh 5.0, EBV LMP1 NFkB -0.7, EWS-Fli inh 8.1 and Shn3 inh set2 16.4.
`CCNC(=S)N/N=C/c1ccc(C(=O)O)cc1` gave LGR2 inh 21.2, EBV LMP1 NFkB 2.4, PAX8 inh HTS -28.2, EWS-Fli inh -1.6, Shn3 inh set2 -7.0 and TRPM1 prom inh 2.7.
For CCOCCOc1cc(NCc2ccccc2)c2ncn(C(C)C)c2c1 the results were LGR2 inh 47.6, EBV LMP1 NFkB 0.0, PAX8 inh HTS 8.7, EWS-Fli inh 12.4, Shn3 inh set2 -7.4 and TRPM1 prom inh 8.4.
`O=C(Cn1ncc(Cl)c(Cl)c1=O)N1CCc2ccccc21` gave LGR2 inh 70.5*, EBV LMP1 NFkB 13.3, PAX8 inh HTS 65.6*, EWS-Fli inh 54.4*, Shn3 inh set2 55.4 and TRPM1 prom inh 99.3*.
`COc1ccc(NC(=O)N(C)C[C@H]2Oc3ccc(NC(=O)NC4CCCCC4)cc3C(=O)N([C@@H](C)CO)C[C@@H]2C)cc1` gave LGR2 inh 6.7, PAX8 inh HTS -19.1 and EWS-Fli inh -0.1.
For CCOc1cc(/C=N/N=C(N)N)ccc1OCc1ccc(Cl)cc1 the results were LGR2 inh 53.3*, EBV LMP1 NFkB 4.8, PAX8 inh HTS 31.0, EWS-Fli inh -3.8, Shn3 inh set2 95.3* and TRPM1 prom inh 90.0*.
COc1cc(/C=N/O)ccc1OCc1ccc(Cl)cc1 was read as PAX8 inh HTS -214.1 and EWS-Fli inh -47.4.
`Cc1ccc(S(=O)(=O)N(C)C[C@H]2Oc3ccc(NS(=O)(=O)c4c(C)noc4C)cc3CC(=O)N([C@@H](C)CO)C[C@@H]2C)cc1` gave LGR2 inh 9.6, PAX8 inh HTS -5.7 and EWS-Fli inh 8.5.
For COc1cccc(C(=O)NC(=S)N2CCN(c3ccc(C(F)(F)F)cc3[N+](=O)[O-])CC2)c1 the results were LGR2 inh 2.3, EBV LMP1 NFkB 4.0, PAX8 inh HTS 0.8, EWS-Fli inh 63.8*, Shn3 inh set2 -10.3 and TRPM1 prom inh 4.3.
For Cc1ccc(S(=O)(=O)Nc2ccc3c(c2)C(=O)N([C@H](C)CO)C[C@@H](C)[C@H](CN(C)Cc2ccc(C(F)(F)F)cc2)OCCCC[C@H](C)O3)cc1 the results were LGR2 inh 20.3, PAX8 inh HTS 116.4* and EWS-Fli inh 65.8*.
For Cc1cccn2c(=O)c3cc(C(=O)NCCN4CCOCC4)c(=N)n(Cc4ccc(F)cc4)c3nc12 the results were LGR2 inh -2.9, EBV LMP1 NFkB 0.3, PAX8 inh HTS 74.8*, Shn3 inh set2 -5.7 and TRPM1 prom inh 14.7.
For CCN(CC)S(=O)(=O)c1cc([N+](=O)[O-])ccc1NNC(=O)Nc1ccc(Cl)c(Cl)c1 the results were EBV LMP1 NFkB 45.7*, PAX8 inh HTS 88.7* and TRPM1 prom inh 38.3.
CC1S/C(=C(\C#N)C(=O)NCc2ccco2)N(Cc2ccco2)C1=O (configuration not stated) was read as EBV LMP1 NFkB 40.6*, Shn3 inh set2 0.8 and TRPM1 prom inh 3.0.
`N#Cc1cccc(-c2csc(C(O)(c3ccccc3)C(F)(F)F)n2)c1` (configuration not stated) gave LGR2 inh 10.9, PAX8 inh HTS 9.2, EWS-Fli inh 57.7* and Shn3 inh set2 2.1.
For Cc1ccccc1NC(=S)NC(NC(=O)COc1ccccc1)C(Cl)(Cl)Cl (configuration not stated) the results were EBV LMP1 NFkB 3.1, PAX8 inh HTS 14.0, Shn3 inh set2 6.8 and TRPM1 prom inh 9.9.
O=C(C[C@H]1CC[C@H]2[C@@H](COC[C@H](O)CN2CC2CCOCC2)O1)NCC1CC1 was read as LGR2 inh -1.6, PAX8 inh HTS -4.1 and EWS-Fli inh -4.0.
CCOCCCNC(=O)c1ccc2c(c1)N=C(CC)c1cc(Br)ccc1S2 was read as LGR2 inh 2.3, EBV LMP1 NFkB 16.1, PAX8 inh HTS 91.4*, EWS-Fli inh 61.2*, Shn3 inh set2 -16.5 and TRPM1 prom inh 38.9.
O=C(Nc1ccc2oc(-c3cccnc3)nc2c1)c1ccc([N+](=O)[O-])o1 was read as LGR2 inh 2.0, EBV LMP1 NFkB -2.6, PAX8 inh HTS 4.2, EWS-Fli inh 48.0, Shn3 inh set2 52.3 and TRPM1 prom inh 70.9*.
O=C(NC1=C(NC2CCS(=O)(=O)C2)C(=O)c2ccccc2C1=O)c1ccccc1 (configuration not stated) was read as LGR2 inh 78.0*, EBV LMP1 NFkB -19.6, PAX8 inh HTS 95.6*, EWS-Fli inh 29.7, Shn3 inh set2 61.1 and TRPM1 prom inh 0.3.
`c1ccc(CSc2nnc(-c3ccco3)o2)cc1` gave LGR2 inh -47.2, EBV LMP1 NFkB 3.5, PAX8 inh HTS -136.1, EWS-Fli inh -89.9, Shn3 inh set2 -10.5 and TRPM1 prom inh -40.4.
Screening C[C@H](NC(=O)C[C@@H]1CC[C@@H](NC(=O)C2CCOCC2)[C@@H](CO)O1)c1ccccc1 returned LGR2 inh 1.3, PAX8 inh HTS -12.6 and EWS-Fli inh -0.3.
`C[C@@H]1CN([C@H](C)CO)S(=O)(=O)c2ccc(C#Cc3cccc(F)c3)cc2O[C@@H]1CN(C)C(=O)NC1CCCCC1` gave LGR2 inh 3.7, PAX8 inh HTS 82.5* and EWS-Fli inh 11.6.
For C[C@@H]1CCCCO[C@H](CN(C)S(=O)(=O)c2ccc(F)cc2)[C@@H](C)CN([C@H](C)CO)C(=O)c2cc(NC(=O)c3ccncc3)ccc2O1 the results were LGR2 inh -16.4 and EWS-Fli inh -2.9.
Screening CN(C)CC(O)c1ccc(C=Cc2ccc(Cl)cc2)cc1 (configuration not stated) returned LGR2 inh inconclusive, EBV LMP1 NFkB -66.3, PAX8 inh HTS -116.8, EWS-Fli inh 2.7, Shn3 inh set2 -21.5 and TRPM1 prom inh 78.3*.
`Cc1nc2ccccc2n1Cc1ccc(Cl)cc1` gave EBV LMP1 NFkB 1.8, PAX8 inh HTS 20.5, EWS-Fli inh 24.3, Shn3 inh set2 88.0* and TRPM1 prom inh 15.6.
